Activity calls are given as the source filed them. Unless noted, the rule behind the calls is not given here.
Columns and labels:
[1] = test system: Wnt5a (protein binding on small-molecule microarray); assay: small molecules binding Wnt5a protein – biophysical, small-molecule microarray, 635/667 nm fluorescence, primary screen (AID 1142); settings: 635 nm fluorescence, higher = more signal;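 note: fluorescence read at 667 nm with signal to noise per printed feature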
[2] = ATP-based viability of Huh7 replicon cells – cell-based, CellTiter-Glo luminescence, basal, 48 h, cytotoxicity control for HCV replication inhibitor project, primary screen (AID 1143); settings: higher = more signal, called active from +8 up or from −8 down;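 note: Huh7 hepatoma cells carrying a hepatitis C replication reporter with no stimulus; test concentration not given here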
[3] = Pseudomonas biofilm growth suppression – PAO1 strain, BacTiter-Glo luminescence, LB-PBS, primary screen (AID 1144); settings: P. aeruginosa PAO1 biofilm, 12 h, higher = more signal
[4] = basal CRE-LacZ reporter activity in PC12 – cell-based, unstimulated, primary screen (AID 1145); settings: no forskolin, luminescence, 4.5 h, higher = more signal, called active from +8 up or from −8 down
[5] = forskolin-driven CRE-LacZ activity in PC12 – cell-based, CRE-LacZ reporter, forskolin-stimulated, primary screen (AID 1146); settings: luminescence, 4.5 h, higher = more signal, called active from +8 up or from −8 down;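 note: PC12 cells with 6xCRE LacZ reporter stimulated by forskolin 10 µM; beta-galactosidase reporter signal reflecting CREB driven transcription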
[6] = biological target: Streptavidin (Streptomyces avidinii) (UniProt P22629); assay: compounds binding control protein streptavidin – biophysical, small-molecule microarray, 635/667 nm fluorescence, artefact control for SMM compound annotation, primary screen (AID 1147); settings: higher = more signal;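 note: signal reflects streptavidin binding to arrayed compounds as a control protein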
Streptavidin (Streptomyces avidinii), sequence (P22629 whole entry, looked up): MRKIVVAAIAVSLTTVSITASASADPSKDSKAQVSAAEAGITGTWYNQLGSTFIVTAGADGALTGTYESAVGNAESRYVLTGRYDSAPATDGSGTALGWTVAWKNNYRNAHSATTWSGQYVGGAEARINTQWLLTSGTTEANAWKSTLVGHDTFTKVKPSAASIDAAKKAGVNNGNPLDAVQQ

[7] = probe aInhba binding on compound microarray – biochemical, small-molecule microarray, 635/667 nm fluorescence, primary screen (AID 1148); settings: higher = more signal;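 note: score merges 667nm spot fluorescence with signal-to-noise for antibody binding to printed compounds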
Torsin-1A (Homo sapiens) [8] = biological target: Torsin-1A (Homo sapiens) (UniProt O14656); assay: TOR1A wild-type binding on microarray – cell lysate, small-molecule microarray, lysate, 635/667 nm, primary screen (AID 1149); settings: COS7 hTOR1A-WT lysate, 635 nm fluorescence, higher = more signal
Torsin-1A (Homo sapiens), sequence (O14656 whole entry, looked up): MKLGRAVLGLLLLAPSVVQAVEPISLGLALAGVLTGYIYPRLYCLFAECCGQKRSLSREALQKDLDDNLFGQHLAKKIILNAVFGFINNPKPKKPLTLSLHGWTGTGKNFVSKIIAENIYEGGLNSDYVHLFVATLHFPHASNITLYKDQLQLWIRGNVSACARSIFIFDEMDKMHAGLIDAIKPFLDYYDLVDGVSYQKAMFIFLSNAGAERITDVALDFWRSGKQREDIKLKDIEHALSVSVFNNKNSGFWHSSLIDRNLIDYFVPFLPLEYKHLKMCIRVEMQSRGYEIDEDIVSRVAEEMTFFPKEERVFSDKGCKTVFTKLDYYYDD

Torsin-1A (Homo sapiens) [9] = biological target: Torsin-1A (Homo sapiens) (UniProt O14656); assay: torsin A mutant lysate binding on microarrays – cell lysate, small-molecule microarray, COS7 lysate, 635/667 nm fluorescence, primary screen (AID 1150); settings: COS7 hTOR1A mutant lysate, 635 nm fluorescence, higher = more signal;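 note: score pools 667 nm emission and signal to noise measuring lysate protein binding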
[10] = test system: Sonic hedgehog protein (Shh); assay: Sonic hedgehog microarray binding compounds – biochemical, small-molecule microarray, 635/667 nm fluorescence, primary screen (AID 1151); settings: 635 nm fluorescence, higher = more signal;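 note: Shh protein binding to compounds spotted on small-molecule microarray slides; score combines spot fluorescence intensity with signal-to-noise across triplicate slides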
[11] = optical density shifts of acrAB sulA E. coli – strain DRC41, OD650, 48 h, E. coli filamentation inducer project, primary screen (AID 1152); settings: higher = more signal, called active from +8 up or from −8 down;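 note: E. coli MC1000 strain DRC41 lacking acrAB efflux pump and sulA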
[12] = probe aLefty1 binding on compound microarray – biochemical, small-molecule microarray, 635/667 nm fluorescence, primary screen (AID 1153); settings: higher = more signal;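 note: score merges spot fluorescence with signal-to-noise ratio from the scanned slide images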
[13] = plasmodial surface anion channel blockers, osmotic lysis – cell-based, P. falciparum Indochina, OD700, 1 h, primary screen (AID 1154); settings: P. falciparum Indochina infected RBC osmotic lysis, higher = more signal, called active from +8 up or from −8 down
[14] = plasmodial surface anion channel blockers, osmotic lysis – cell-based, P. falciparum Indochina, OD700, 2 h, primary screen (AID 1155);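 note: lysis reports solute entry through the parasite surface anion channel PSAC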; settings: P. falciparum Indochina infected erythrocytes, higher = more signal, called active from +8 up or from −8 down
[15] = changes in parasitized red cell lysis, either direction – P. falciparum Indochina, OD700, 3 h, PSAC antagonist project, primary screen (AID 1156); settings: P. falciparum-infected erythrocytes, osmotic lysis, higher = more signal, called active from +8 up or from −8 down
[16] = plasmodial surface anion channel blockers, osmotic lysis – cell-based, P. falciparum Indochina, OD700, 18 h, primary screen (AID 1157); settings: P. falciparum Indochina infected erythrocytes, osmotic lysis OD700, 18 h; higher = more signal, called active from +8 up or from −8 down
[17] = S6 kinase pathway phospho-S6 level changes – cell-based, A549, cytoblot, luminescence, serum-stimulated, primary screen (AID 1158); settings: 5 h, higher = more signal;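 note: serum-stimulated A549 lung adenocarcinoma cells; signal is phosphorylated S6 detected by cytoblot immunostaining with HRP secondary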
[18] = biological target: NADPH oxidase 2 (Homo sapiens) (UniProt P04839); assay: compounds shifting NOX2 Amplex Red fluorescence – cell-based, HEK293-NOX2, PMA-stimulated, NOX inhibitor project, primary screen (AID 1159); settings: 45 min, higher = more signal, called active from +8 up or from −8 down; note: test concentration not given here
NADPH oxidase 2 (Homo sapiens), sequence (P04839 whole entry, looked up): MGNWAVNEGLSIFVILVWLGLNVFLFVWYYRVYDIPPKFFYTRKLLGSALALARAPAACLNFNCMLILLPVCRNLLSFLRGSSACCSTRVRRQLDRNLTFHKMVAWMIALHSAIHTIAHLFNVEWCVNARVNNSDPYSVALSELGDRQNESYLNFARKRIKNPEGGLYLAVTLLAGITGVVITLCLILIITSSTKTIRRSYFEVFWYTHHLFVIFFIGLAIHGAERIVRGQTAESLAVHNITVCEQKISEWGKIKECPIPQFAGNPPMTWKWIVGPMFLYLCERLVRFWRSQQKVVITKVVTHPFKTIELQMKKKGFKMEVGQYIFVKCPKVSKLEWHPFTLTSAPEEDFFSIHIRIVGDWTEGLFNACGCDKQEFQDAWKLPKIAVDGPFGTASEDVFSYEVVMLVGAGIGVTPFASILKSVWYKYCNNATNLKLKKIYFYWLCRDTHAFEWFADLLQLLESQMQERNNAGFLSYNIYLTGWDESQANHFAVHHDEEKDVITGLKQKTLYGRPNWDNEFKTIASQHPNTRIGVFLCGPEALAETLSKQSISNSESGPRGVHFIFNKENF

[19] = biological target: NADPH oxidase 4 (Homo sapiens) (UniProt Q9NPH5); assay: compounds shifting NOX4 Amplex Red fluorescence – cell-based, HEK293-NOX4, tetracycline-induced, NOX inhibitor project, primary screen (AID 1160); settings: HEK293-NOX4, Amplex Red H2O2 fluorescence, 45 min; higher = more signal, called active from +8 up or from −8 down
NADPH oxidase 4 (Homo sapiens), sequence (Q9NPH5 whole entry, looked up): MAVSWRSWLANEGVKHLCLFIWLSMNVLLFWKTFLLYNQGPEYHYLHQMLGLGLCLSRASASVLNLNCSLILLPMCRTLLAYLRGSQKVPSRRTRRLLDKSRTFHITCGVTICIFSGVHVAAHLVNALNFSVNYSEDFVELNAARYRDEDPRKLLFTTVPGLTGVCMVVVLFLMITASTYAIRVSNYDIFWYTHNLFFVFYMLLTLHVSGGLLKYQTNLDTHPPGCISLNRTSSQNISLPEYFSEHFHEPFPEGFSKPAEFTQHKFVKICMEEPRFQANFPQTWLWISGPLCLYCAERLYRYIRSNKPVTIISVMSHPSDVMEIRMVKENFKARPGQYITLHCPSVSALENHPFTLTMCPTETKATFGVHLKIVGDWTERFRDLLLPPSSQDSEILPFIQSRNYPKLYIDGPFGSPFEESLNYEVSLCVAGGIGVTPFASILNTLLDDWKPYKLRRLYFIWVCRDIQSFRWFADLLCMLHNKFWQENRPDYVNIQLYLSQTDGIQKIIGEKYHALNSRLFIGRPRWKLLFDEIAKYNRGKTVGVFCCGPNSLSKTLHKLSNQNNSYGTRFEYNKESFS

[20] = biological target: NADPH oxidase 5 (Homo sapiens) (UniProt Q96PH1); assay: compounds shifting NOX5 Amplex Red fluorescence – cell-based, HEK293-NOX5, NOX inhibitor project, primary screen (AID 1161); settings: HEK293-NOX5, ionomycin, 45 min, higher = more signal
NADPH oxidase 5 (Homo sapiens), sequence (Q96PH1 whole entry, looked up): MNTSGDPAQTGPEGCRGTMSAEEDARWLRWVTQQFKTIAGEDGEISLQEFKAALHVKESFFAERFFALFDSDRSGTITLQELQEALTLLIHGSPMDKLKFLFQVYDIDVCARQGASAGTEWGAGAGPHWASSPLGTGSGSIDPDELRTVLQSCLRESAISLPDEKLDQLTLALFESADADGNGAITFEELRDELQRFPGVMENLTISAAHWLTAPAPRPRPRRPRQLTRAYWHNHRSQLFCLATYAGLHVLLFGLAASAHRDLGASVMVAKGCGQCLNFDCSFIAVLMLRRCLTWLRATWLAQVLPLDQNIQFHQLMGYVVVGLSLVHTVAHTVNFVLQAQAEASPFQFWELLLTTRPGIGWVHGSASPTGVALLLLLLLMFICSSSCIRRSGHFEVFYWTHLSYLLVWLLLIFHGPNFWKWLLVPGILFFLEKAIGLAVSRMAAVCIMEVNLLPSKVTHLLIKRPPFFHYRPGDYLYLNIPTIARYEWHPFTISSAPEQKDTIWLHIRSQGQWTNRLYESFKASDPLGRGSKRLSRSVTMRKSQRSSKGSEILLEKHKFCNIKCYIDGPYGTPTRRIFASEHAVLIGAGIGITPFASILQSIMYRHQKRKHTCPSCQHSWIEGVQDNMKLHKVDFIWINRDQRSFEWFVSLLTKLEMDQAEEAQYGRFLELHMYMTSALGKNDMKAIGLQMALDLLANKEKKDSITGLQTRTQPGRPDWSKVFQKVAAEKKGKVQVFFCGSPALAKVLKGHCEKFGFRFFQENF

Compound	composite z-score [1]	z-score [2]	z-score [3]	z-score [4]	z-score [5]	composite z-score [6]	composite z-score [7]	composite z-score (Torsin-1A (Homo sapiens) [8])	composite z-score (Torsin-1A (Homo sapiens) [9])	composite z-score [10]	z-score [11]	composite z-score [12]	z-score [13]	z-score [14]	z-score [15]	z-score [16]	z-score [17]	z-score [18]	z-score [19]	z-score [20]
COc1ccc(O[C@@H]2[C@H](O)CO[C@H]2C=Cc2ccccc2)cc1	-0.0668	-0.617 (inactive)	-1.74 (inactive)	0.284 (inactive)	-1.04 (inactive)	-0.06	-0.179	-0.696	-0.668	0.253	-0.164 (inactive)	-0.237	1.65 (inactive)	-0.518 (inactive)	-0.433 (inactive)	-0.323 (inactive)	0.243	0.335 (inactive)	-0.426 (inactive)	-0.102
CC(C)=CCCC(C)=CCON=C1C[C@@H](O)[C@@H](O)[C@@H]2[C@@H]3C(=O)N(c4ccc(F)cc4F)C(=O)[C@@H]3CC[C@@H]12	0.291	-1.52 (inactive)	-0.665 (inactive)	1.24 (inactive)	0.671 (inactive)	1.45	-0.152	0.815	-0.0827	1.97	0.217 (inactive)	0.0999	4.44 (inactive)	1.21 (inactive)	2.06 (inactive)	1.07 (inactive)	-0.718	-0.333 (inactive)	-0.0951 (inactive)	0.0854
COC(=O)CC=C[C@@H](C)[C@@H](C=NOCC[C@@H]1C=C[C@H](OC(C)=O)[C@@H](COC(C)=O)O1)NS(=O)(=O)c1ccc(C)cc1	0.146	0.415 (inactive)	0.493 (inactive)	1.28 (inactive)	0.378 (inactive)	-0.376	-0.0523	1.14	1.44	0.554	0.385 (inactive)	0.212	0.944 (inactive)	0.107 (inactive)	-0.113 (inactive)	0.196 (inactive)	-0.879	0.174 (inactive)	0.911 (inactive)	-0.075
C=CC[C@@H]1C=C[C@H](ON=C(C)CCC(=O)OC[C@H]2O[C@H](C#Cc3ccccc3)C=C[C@@H]2Oc2ccc(C)cc2)[C@@H](CO)O1	0.0897	-0.273 (inactive)	0.0915 (inactive)	-0.306 (inactive)	0.435 (inactive)	0.635	-0.0375	0.569	0.185	0.795	-1.44 (inactive)	0.0594	28 (active)	6.05 (inactive)	0.068 (inactive)	1.57 (inactive)	-0.383	-0.367 (inactive)	0.0773 (inactive)	-0.431
O=C1C[C@@H](O)[C@@H](O)[C@@H]2[C@@H]3C(=O)N(C[C@@H]4CCCO4)C(=O)[C@@H]3CC[C@@H]12	0.191	0.149 (inactive)	-0.213 (inactive)	0.246 (inactive)	0.287 (inactive)	0.622	0.0956	0.232	0.206	0.678	0.668 (inactive)	-0.284	0.786 (inactive)	-0.191 (inactive)	1 (inactive)	-0.0672 (inactive)	0.381	-1.38 (inactive)	0.529 (inactive)	0.624
COc1cccc([C@H]2Oc3ccc(OC)cc3C(=NO[C@@H]3O[C@H](COC(C)=O)[C@@H](OC(C)=O)[C@H](OC(C)=O)[C@H]3OC(C)=O)[C@@H]2O)c1	0.186	-0.202 (inactive)	0.0537 (inactive)	0.336 (inactive)	0.38 (inactive)	-0.0198	-0.163	0.29	0.461	0.149	-1.34 (inactive)	-0.191	0.158 (inactive)	-0.0728 (inactive)	-0.362 (inactive)	0.146 (inactive)	-1.09	0.484 (inactive)	0.905 (inactive)	0.486
CO[C@H]1COC(=O)[C@@H]2CCCN2C(=O)CC=C[C@@H](C)[C@H](OC)COC(=O)[C@@H](OCc2ccccc2)C=C[C@@H]1C	-0.0628	-3.36 (inactive)	-0.576 (inactive)	1.15 (inactive)	-0.166 (inactive)	-0.0601	-0.407	1.32	0.855	1.89	-0.33 (inactive)	-0.147	0.946 (inactive)	-0.82 (inactive)	-0.0897 (inactive)	-1.41 (inactive)	0.917	0.291 (inactive)	0.275 (inactive)	0.245
O=C1C=C[C@@H](O)[C@@H]2[C@@H]3C(=O)N(c4ccc(F)cc4F)C(=O)[C@@H]3CC[C@@H]12	0.15	-1.18 (inactive)	0.0333 (inactive)	0.332 (inactive)	0.41 (inactive)	0.275	-0.123	1.15	0.629	0.93	0.262 (inactive)	-0.0559	0.337 (inactive)	-1.44 (inactive)	-0.562 (inactive)	-1.9 (inactive)	1.44	-0.632 (inactive)	0.267 (inactive)	0.713
CCO[C@H](c1cc(OC)cc([N+](=O)[O-])c1OC)[C@H](C)C=CCC(=O)OC	-0.151	0.0843 (inactive)	-0.0286 (inactive)	-0.0684 (inactive)	-0.893 (inactive)	0.0571	-0.183	0.636	0.192	1.7	0.722 (inactive)	-0.202	0.905 (inactive)	-0.222 (inactive)	-0.361 (inactive)	0.148 (inactive)	-0.168	-0.295 (inactive)	0.276 (inactive)	0.893

From PubChem BioAssay
